Source: PubChem
Giardia FBPA inh: Giardia lamblia aldolase inhibition | A8B2U2 | purified Giardia FBPA | Potency, µM (doses to about 59.6 µM), hits mostly inhibitors | 290,000 compounds, 0.71% hits; note: nearly all actives have a fitted effect of over 55% in size
Target sequence (A8B2U2 whole entry, looked up): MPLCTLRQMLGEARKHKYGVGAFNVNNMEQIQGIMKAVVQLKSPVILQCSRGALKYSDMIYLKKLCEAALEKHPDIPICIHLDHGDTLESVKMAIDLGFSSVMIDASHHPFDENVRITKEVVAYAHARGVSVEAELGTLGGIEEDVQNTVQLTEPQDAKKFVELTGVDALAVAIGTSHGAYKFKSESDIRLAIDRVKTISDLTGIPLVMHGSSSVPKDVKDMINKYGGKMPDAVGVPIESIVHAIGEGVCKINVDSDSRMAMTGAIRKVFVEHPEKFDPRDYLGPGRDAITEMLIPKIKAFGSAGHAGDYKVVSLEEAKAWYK
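Giardia FBPA (40 nM reagent) was preincubated 10 min at RT with compound (up to 57.5 uM final), then substrate plus GAPDH/TPI/NAD/arsenate coupling system with diaphorase/resazurin was added; resorufin fluorescence (525/598 nm) was read after 20 min.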
LmPK inh: blocks Leishmania mexicana pyruvate kinase activity | Q27686 | purified LmPK, Kinase-Glo ATP luminescence, 1 h | Potency, µM (doses to about 57.5 µM), hits mostly inhibitors | 290,000 compounds, 0.37% hits | AID 1721
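Kinase-Glo luminescence read after 1 h RT reaction of 0.1 nM LmPK with 0.5 mM PEP and 0.1 mM ADP. Activity scaled between uninhibited and enzyme-free controls.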
CHX counter: affects cycloheximide protein synthesis inhibition readout, counter-screen | cell reporter, cycloheximide protein synthesis inhibition counterscreen | max response, % | 300,000 compounds, 12% hits | AID 2314; in the data active = max response mostly above about 13%, no sharp cut-off; inactive = mostly below about 14%; note: read at 38.3 µM for the half of the compounds with a filed dose
Tb PYK inh: T. brucei pyruvate kinase inhibition | Q57TT1 | TbPYK enzyme, Kinase-Glo Plus ATP luminescence, 45 min | Potency, µM (titrated, usually from 76.8 µM), actives largely listed as inhibitors | 410,000 compounds, 0.12% hits | AID 624173; note: nearly all actives have a fitted effect of over 50% in size
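In this concentration-response screen, enzyme-free wells defined baseline while DMSO plates tracked drift. Each reaction combined TbPYK, substrate, compound and 130 uM ADP for 45 min at room temperature. Kinase-Glo Plus luminescence gave the signal.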
RE007 growth inh: less growth of the S. pombe RE007 Vpr strain. 360,000 compounds, 0.21% hits. Potency, µM (titrated, usually from 92.2 µM), hits mostly inhibitors. AID 651644. S. pombe RE007 Vpr strain, BacTiter-Glo ATP luminescence, 24 h; active = well fitted falling curve with a large enough effect; inconclusive = small, poorly fitted or top-dose-only effect; inactive = no such curve, though single readings can be large or run the other way; note: nearly all actives have a fitted effect of over 50% in size
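Fission yeast RE007 carrying one integrated HIV-1 vpr copy, seeded at OD 0.01 in PMG+AL medium with 23 nL pinned compound. Grown 24 h at 30 degrees; viability read by BacTiter-Glo luminescence after 5 min.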
Shiga toxin inh: inhibitors of Shiga toxin in Vero cells. Vero cells, Shiga toxin protein synthesis inhibition reporter. inhibition, % at 38.7 µM. 290,000 compounds, 9.2% hits. AID 2315; in the data active = inhibition mostly above about 28%, no sharp cut-off; inactive = mostly below about 43%
Numbers stand for hits; 0 = inactive; ? = inconclusive; - = not tested or not shown; [ ] = another dose, or the depositor's remark. This excerpt belongs to a sample that is enriched for hits. Unless noted, calls come from the whole dose curve; as a rule, active = well fitted curve in the direction sought with a large enough effect; inconclusive = small, poorly fitted or top-dose-only effect, or another doubt; inactive = no such curve, though single readings can be large; an effect the other way counts as inactive or inconclusive.

SMILES	Giardia FBPA inh	LmPK inh	CHX counter	Tb PYK inh	RE007 growth inh	Shiga toxin inh
O=C(NCc1ccccn1)c1ccc(Cl)s1	0	0	24	0	0	0
Cc1cc(C)c(C(=O)CSc2nnc(-c3ccccc3Br)o2)cc1C	0	0	0	0	0	0
CCN1C[C@@H]2[C@@H]3C(=O)N(C)C(=O)[C@@H]3[C@](C)(C1=O)N2C(=O)c1ccc(C(F)(F)F)cc1	-	-	-	0	0	-
Cc1cccc(-n2ncc3c(N(C)C4CCCCC4)ncnc32)c1	0	0	90.1	0	0	127.4
O=C(c1ccc(F)cc1)N1CCN(c2cnn(-c3ccccc3)c(=O)c2Cl)CC1	0	0	0	0	0	0
CC(=O)Nc1ccc(NC(=S)NC(=O)c2cc3ccccc3o2)cc1	0	0	0	0	0	0
CCC(=O)Nc1cccc(C(=O)OCC(=O)c2ccccc2Cl)c1	0	0	31	0	0	74
Cc1ccc2c(c1)[C@@H]1CN(C)CC[C@H]1N2	-	-	-	0	-	-
CCCSc1nnc2c(n1)OC(c1sccc1C)Nc1ccccc1-2 (stereo unspecified)	-	-	41	0	-	66
CN(C)c1ncc2nc(-c3ccccc3)c(=O)n(-c3ccccc3)c2n1	0	-	-	-	-	-
Cc1cc2c(s1)c1cnn(Cc3cccc(Cl)c3)c(=O)c1n2C	-	-	0	-	-	0
N#C/C(=C/N1CCOCC1)c1ccccc1	0	0	0	0	0	0
Cc1ccc(N2C(=O)C(F)(F)C2c2ccccc2)cc1 (stereo unspecified)	0	0	0	0	0	0
O=C(OCc1cccc(F)c1)c1cc2ccccc2cc1O	0	0	0	0	0	-
CCN/N=C(\Cc1nc2ccccc2[nH]1)c1ccccc1	0	0	20	0	0	0
COc1ccc(N=Cc2nc(-c3ccco3)oc2O)cc1	0	0	51	0	?	102
S=c1[nH]nc(-c2cc3c(s2)-c2ccccc2CC3)o1	0	0	30.1	0	?	56.3
O=C1CN(S(=O)(=O)c2c(F)cccc2F)CCN1S(=O)(=O)c1ccc2c(c1)OCCO2	-	-	0	-	-	0
COc1ccccc1-n1c(-c2ccc(NS(C)(=O)=O)cc2)n[nH]c1=S	0	7.9µM	0	?	0	0
COc1ccccc1C(=O)COC(=O)c1ccc(N(C)C)cc1	0	0	35	0	0	94
CN(c1nc(-c2ccc(Br)cc2)cs1)C1CCS(=O)(=O)C1 (stereo unspecified)	0	0	19	0	0	0
Cc1cccc(NC(=O)c2ccc(OCC3CCCO3)cc2)c1C (stereo unspecified)	0	0	29.6	0	-	44.5
Cc1c(CC(=O)O)c(=O)oc2cc(OCc3ccc(F)cc3F)ccc12	0	0	0	0	0	0
CCCOC(=O)c1ccc(-c2ccc(C=O)o2)cc1	0	0	44	0	0	139
CC(C)NC(=O)Cn1c(=O)nc(-c2ccccc2)c2ccccc21	-	-	-	0	-	-
SMILES	Giardia FBPA inh	LmPK inh	CHX counter	Tb PYK inh	RE007 growth inh	Shiga toxin inh
CSc1nc(-c2ccccc2)nn1S(=O)(=O)c1ccccc1	0	0	17.5	0	0	0
CCOc1ccc(C(=O)C(c2ccccc2)N2CCOCC2)cc1 (stereo unspecified)	0	0	0	0	0	0
CCCNC(=O)OC[C@@H]1O[C@H](CCO/N=C\[C@@H](OC)[C@H](C)/C=C\CC(=O)OC)C=C[C@@H]1Oc1ccc(OC)cc1	0[12.9 µM]	-	-	-	-	-
CN1CCc2c(sc3c2c(=O)n(-c2ccccc2)c2nnc(SCc4ccccc4)n32)C1	0	0	0	32µM	0	0
Clc1ccccc1OCc1nc(-c2ccc(Br)o2)no1	0	0	54	0	0	70
Cc1nc(SCC(=O)Nc2nc3ccccc3s2)n[nH]1	-	0	53.8	0	0	69.3
CCSc1nnc(-c2cc(Br)ccc2N)c(=O)[nH]1	0	0	0	0	0	0
CCOC(=O)CSc1nc2ccccc2c(=O)n1NC(=O)c1ccccc1	0	0	37	0	0	66
Cc1ccc(OCCn2cc(C=O)c3ccccc32)cc1	0	0	0	0	0	0
CCOC(=O)CC1c2nc3ccccc3cc2CN1C(=O)OCC (stereo unspecified)	-	-	-	0	0	-
Cc1ccc(CN(C)C(=O)C2CCC(=O)N(CCc3ccccc3)C2)o1 (stereo unspecified)	0	0	20	?	0	31
Cc1ccc2nc3sc(C(=O)NCc4ccco4)c(N)c3cc2c1	0	0	23	0	0	68
Cc1ccc(CNC(=O)C2CCC(=O)N(Cc3ccccc3F)C2)s1 (stereo unspecified)	0	0	31	0	0	0
Nc1nc(SCc2ccccc2)n[nH]1	0	0	11	0	0	0
Cc1ccc(C(=O)Nc2cccc(O)c2)cc1S(=O)(=O)N1CCCCCC1	0	0	54	0	0	61
CN(C)S(=O)(=O)c1ccc(Cl)c(C(=O)NC2CCCCCCC2)c1	0	0	0	0	0	0
CCN(c1ccccc1)S(=O)(=O)c1ccc(OC)c(NC(=O)c2ccc(=O)[nH]c2)c1	-	-	-	0	0	-
O=[N+]([O-])c1cccc(-c2csc(N/N=C/c3cccc(O)c3)n2)c1	0	0	28	0	0	105
O=C(NCCc1csc2nc(-c3ccccc3F)nn12)C(=O)Nc1cc(F)ccc1F	-	-	-	0	-	-
CC(C)NC(=S)N/N=C/c1ccc(N2CCOCC2)cc1	0	0	0	0	0	0
COc1ccc(-c2cc3nc4n(c(=O)c3s2)CCCCC4)cc1	0	0	49	0	0	78
COc1ccccc1Oc1ccc(NC(=O)c2ccccc2)cc1	0	0	28.4	0	0	0
COc1ccc(C(=O)N2CCC3(CC2)CN(C(=O)Nc2cccc(C#N)c2)C3)cc1	0	-	-	0	-	-
COc1ccc(C(=O)c2sc(Nc3ccccc3)nc2N)cc1OC	0	0	0	0	0	0
COc1cc(C=O)ccc1OC(=O)c1ccc(C(C)C)cc1	0	0	35	0	?	0
SMILES	Giardia FBPA inh	LmPK inh	CHX counter	Tb PYK inh	RE007 growth inh	Shiga toxin inh
O=C(C[n+]1cn(C(F)F)c2ccccc21)c1ccc(Br)cc1	0	0	28	0	0	62
O=C(NCc1nc(-c2ccccc2)no1)c1ccc(Br)o1	0	0	0	0	0	0
CC(=O)N1CCC(C(=O)N2c3ccccc3N=C(c3ccc(C(F)(F)F)cc3)C2C(=O)NC2CCCC2)CC1 (stereo unspecified)	-	-	-	-	0	-
Cc1cc(C)n(-c2ccc(C(=O)Nc3ccc(S(=O)(=O)NCc4ccco4)cc3)cc2)n1	0	0	22.2	0	0	0
Cc1ccc(C2=NN(S(C)(=O)=O)C(c3cccs3)C2)cc1 (stereo unspecified)	0	0	35	0	0	178
CC1CCc2sc(-c3n[nH]c(=S)o3)cc2C1 (stereo unspecified)	?	?	18.8	?	?	41.0
NC(=O)NC1NC(=O)NC1=O (stereo unspecified)	0	0	0	0	0	0
C/C(=N\Nc1ccccc1)c1c(O)[nH]c(=O)[nH]c1=O	0	0	0	0	0	0
Cc1cnc(NC(=O)COc2ccc3c(c2)CCC3)s1	-	0	60	0	0	61
Cc1cc(N)n2ncc(-c3ccccc3)c2n1	0	0	58	0	0	72
